This note sets out measurements from PubChem BioAssay (NCI).

Each structure is given as a SMILES string. About 83,000 compounds went through this panel and 20% of them were active in at least one assay; those are over-represented in the sample as a whole.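 Note: values are percent growth. 100 is the growth of untreated cells, values between 100 and 0 indicate rising inhibition; between -100 and 0 indicates cell death.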 Unmarked numbers belong to inactive results. Calls of active or inactive are those of the source. How the source made its calls: active means growth percent below 10; inactive means the rest.

Test systems include NCI-H23 lung; NCI-H226 lung; NCI-H322M lung; HOP-62 NSCLC; NCI-H460 lung; HOP-92 NSCLC; A549/ATCC NSCLC; 786-0 renal; COLO 205 colon; DU-145 prostate; K-562 leukemia; MALME-3M melanoma; MDA-MB-231 breast; RXF 393 renal; SF-268 CNS; SF-539 CNS; UACC-257 melanoma; M14 melanoma; SF-295 CNS.
Test in all cases: NCI-60 one-dose screen, 48 h (100 = growth as untreated, 0 = no growth, -100 = all killed)
What all share (settings): 10 µM unless noted

For the compound `CNc1nc(NC2CCCC2)nc(Sc2ccc(OC)cc2)n1`, the growth in the test with NCI-H23 lung is 39.4% [100 µM]; in the test with NCI-H226 lung, 46.4% [100 µM]; in the test on NCI-H322M lung it was 68.5% [100 µM]; with HOP-62 NSCLC, 53.4% [100 µM]; in the test on NCI-H460 lung, 10.2% [100 µM]; in the test with HOP-92 NSCLC, -42.7% [100 µM] (active). In addition, the growth was 20.3% [100 µM] in the test with A549/ATCC NSCLC; 13% [100 µM] in the test with 786-0 renal; 22.5% [100 µM] in the test on COLO 205 colon; 26.5% [100 µM] in the test with DU-145 prostate; 9.58% [100 µM] (active) in the test on K-562 leukemia; -11.9% [100 µM] (active) with MALME-3M melanoma. The growth in the test on MDA-MB-231 breast was -30.9% [100 µM] (active); with RXF 393 renal it was 32% [100 µM]; in the test on SF-268 CNS it was 25.7% [100 µM]; with SF-539 CNS, 49.2% [100 µM]; with UACC-257 melanoma, 31.4% [100 µM]; in the test on M14 melanoma, 16.7% [100 µM].
Consider `COC(=O)[C@H](Cc1cn(C)cn1)NC(=O)[C@H](Cc1ccccc1)NC(=O)Nc1cc(C(F)(F)F)cc(C(F)(F)F)c1`, for which the growth is -83.3% [100 µM] (active) in the test with NCI-H23 lung; -50.9% [100 µM] (active) with NCI-H226 lung; -94.2% [100 µM] (active) in the test with NCI-H322M lung; -97.4% [100 µM] (active) with HOP-62 NSCLC; -50% [100 µM] (active) in the test on NCI-H460 lung; -97.3% [100 µM] (active) in the test with HOP-92 NSCLC. In addition, the growth was -85.6% [100 µM] (active) with A549/ATCC NSCLC; -91.4% [100 µM] (active) in the test on 786-0 renal; -82.1% [100 µM] (active) in the test with COLO 205 colon; -99.7% [100 µM] (active) in the test with DU-145 prostate; -60.2% [100 µM] (active) in the test on K-562 leukemia; -86.3% [100 µM] (active) in the test on MALME-3M melanoma. The growth with MDA-MB-231 breast is -90.8% [100 µM] (active); with RXF 393 renal it was -84.3% [100 µM] (active); with SF-268 CNS, -94.8% [100 µM] (active); in the test on SF-539 CNS, -94% [100 µM] (active); in the test on UACC-257 melanoma, -96.6% [100 µM] (active); with M14 melanoma, -90.9% [100 µM] (active).
As for `Cc1nn(-c2ccccc2)c2nc(N)c(C3=NCCO3)nc12`, the growth with NCI-H23 lung is 96.9%; in the test on NCI-H226 lung, 93.6%; in the test with NCI-H322M lung it was 89.5%; in the test with HOP-62 NSCLC it was 81.2%; in the test on NCI-H460 lung, 97.7%; in the test on HOP-92 NSCLC it was 43.6%. The growth was 86.5% with A549/ATCC NSCLC; 99.7% in the test with 786-0 renal; 94.1% in the test on COLO 205 colon; 114% in the test with DU-145 prostate; 102% in the test on K-562 leukemia; 88.6% in the test with MALME-3M melanoma. Further, the growth in the test on MDA-MB-231 breast is 87%; with RXF 393 renal, 108%; in the test with SF-268 CNS, 111%; in the test on SF-295 CNS it was 90.8%; in the test on SF-539 CNS, 99.6%; in the test with M14 melanoma, 105%.
Turning to `CCCCCCCCCCNCCSS(=O)(=O)O`, the growth with NCI-H23 lung was 86.2%; in the test on NCI-H226 lung it was 102%; in the test with NCI-H322M lung, 76.7%; with HOP-62 NSCLC it was 100%; with NCI-H460 lung, -62.7% (active); in the test with HOP-92 NSCLC, 93.3%. In addition, the growth was 69.7% in the test with A549/ATCC NSCLC; 87.6% in the test with 786-0 renal; 116% with COLO 205 colon; 73.3% in the test with DU-145 prostate; 6.77% (active) in the test on K-562 leukemia; 106% in the test on MALME-3M melanoma. Also, the growth was 76.3% in the test with MDA-MB-231 breast; 104% in the test with RXF 393 renal; -35.9% (active) with SF-268 CNS; 99.3% in the test on SF-539 CNS; 101% in the test on UACC-257 melanoma; 34.3% in the test with M14 melanoma.
For the compound `O=C1/C(=C/c2ccccc2Cl)CCc2ccccc21`, the growth is 102% in the test with NCI-H23 lung; 106% with NCI-H226 lung; 101% with NCI-H322M lung; 106% in the test on HOP-62 NSCLC; 104% in the test on NCI-H460 lung; 90.7% in the test with HOP-92 NSCLC. Besides, the growth in the test on A549/ATCC NSCLC is 83.5%; in the test with 786-0 renal, 102%; in the test with COLO 205 colon, 115%; with DU-145 prostate, 108%; in the test on K-562 leukemia it was 105%; in the test on MALME-3M melanoma, 104%. For the same compound, the growth with MDA-MB-231 breast was 111%; in the test on RXF 393 renal it was 107%; in the test on SF-268 CNS, 96.7%; in the test on SF-295 CNS, 65.3%; in the test with SF-539 CNS, 106%; in the test with M14 melanoma, 104%.
Consider `FCc1ncc(-c2ccc(C(F)(F)F)cc2)c(NC2CCCCCC2)n1`, for which the growth is 10.9% [100 µM] in the test on NCI-H23 lung; 34.4% [100 µM] with NCI-H226 lung; 36.3% [100 µM] in the test with NCI-H322M lung; 31.2% [100 µM] in the test with HOP-62 NSCLC; -28.9% [100 µM] (active) with NCI-H460 lung; -31.7% [100 µM] (active) with HOP-92 NSCLC. For the same compound, the growth was 7.62% [100 µM] (active) in the test on A549/ATCC NSCLC; -13.7% [100 µM] (active) in the test with 786-0 renal; -21% [100 µM] (active) in the test on COLO 205 colon; -27.6% [100 µM] (active) in the test with DU-145 prostate; -2.97% [100 µM] (active) in the test with K-562 leukemia; -16.9% [100 µM] (active) with MALME-3M melanoma. Besides, the growth with MDA-MB-231 breast is 0% [100 µM] (active); with RXF 393 renal it was 1.22% [100 µM] (active); in the test on SF-268 CNS, -0.671% [100 µM] (active); in the test with SF-295 CNS it was -40.9% [100 µM] (active); with UACC-257 melanoma, -6.1% [100 µM] (active); in the test on M14 melanoma, 2.44% [100 µM] (active).
On to `Cc1[nH]c(=O)[nH]c(=O)c1CCSSCCc1c(C)[nH]c(=O)[nH]c1=O`, for which the growth in the test on NCI-H23 lung was 107%; in the test with NCI-H226 lung, 102%; with NCI-H322M lung, 89.9%; in the test with HOP-62 NSCLC, 97.2%; in the test on NCI-H460 lung, 108%; in the test on HOP-92 NSCLC, 116%. For the same compound, the growth in the test on A549/ATCC NSCLC is 103%; in the test on 786-0 renal, 103%; with COLO 205 colon it was 107%; in the test on DU-145 prostate, 113%; in the test with K-562 leukemia it was 95.8%; in the test with MALME-3M melanoma, 115%. For the same compound, the growth in the test on MDA-MB-231 breast is 119%; with RXF 393 renal, 111%; in the test with SF-268 CNS, 113%; in the test with SF-295 CNS it was 98.4%; with SF-539 CNS it was 110%; in the test on M14 melanoma, 95.1%.
Consider `CC(NNC(=S)N1CCCCCC1)c1ccc2ccccc2n1` (centres undefined), for which the growth in the test on NCI-H23 lung is 60.9%; with NCI-H226 lung, 45.3%; in the test on NCI-H322M lung, 27.2%; with HOP-62 NSCLC, 42.7%; in the test on NCI-H460 lung it was 12.5%; in the test on HOP-92 NSCLC it was 65.7%. Further, the growth in the test with A549/ATCC NSCLC is 13.9%; in the test with 786-0 renal, 40%; with COLO 205 colon, 20.1%; in the test on DU-145 prostate it was 36.2%; in the test on K-562 leukemia, 18.2%; with MALME-3M melanoma, 29.1%. For the same compound, the growth with MDA-MB-231 breast was 41.6%; in the test with RXF 393 renal it was 58.3%; with SF-268 CNS it was 39.7%; in the test with SF-295 CNS, -10.9% (active); with SF-539 CNS, 18.6%; in the test on M14 melanoma, 21%.
